Reference: PubChem BioAssay (NCI)
Several values for one entry are separate records, joined by “and”; a condition that tells them apart may be missing. Equal values may be shown once. This is part of a sample that, as a whole, favours compounds with a hit. Of some 83,000 tested, about 20% had one in any assay.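 Assay: single dose, 48 h. Readout: percent growth (0 = no net growth; negative = cell death). Active: <10.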 Activity calls are given as the source filed them.

Assays:
Assay in all cases: NCI-60 one-dose screen, 48 h (100 = growth as untreated, 0 = no growth, -100 = all killed)
Details in all cases: 10 µM unless noted
SK-MEL-2 melanoma = tested on: SK-MEL-2 melanoma
EKVX NSCLC = tested on: EKVX NSCLC
SN12C renal = tested on: SN12C renal
UO-31 renal = tested on: UO-31 renal
TK-10 renal = tested on: TK-10 renal
ACHN renal = tested on: ACHN renal
CAKI-1 renal = tested on: CAKI-1 renal
A498 renal = tested on: A498 renal
CCRF-CEM leukemia = tested on: CCRF-CEM leukemia
MOLT-4 leukemia = tested on: MOLT-4 leukemia
SR leukemia = tested on: SR leukemia
RPMI-8226 leukemia = tested on: RPMI-8226 leukemia
OVCAR-8 ovarian = tested on: OVCAR-8 ovarian
OVCAR-5 ovarian = tested on: OVCAR-5 ovarian
OVCAR-4 ovarian = tested on: OVCAR-4 ovarian
SK-OV-3 ovarian = tested on: SK-OV-3 ovarian
IGROV1 ovarian = tested on: IGROV1 ovarian
OVCAR-3 ovarian = tested on: OVCAR-3 ovarian
HS 578T breast = tested on: HS 578T breast
NCI/ADR-RES ovarian = tested on: NCI/ADR-RES ovarian

SMILES | growth (SK-MEL-2 melanoma) | growth (EKVX NSCLC) | growth (SN12C renal) | growth (UO-31 renal) | growth (TK-10 renal) | growth (ACHN renal) | growth (CAKI-1 renal) | growth (A498 renal) | growth (CCRF-CEM leukemia) | growth (MOLT-4 leukemia) | growth (SR leukemia) | growth (RPMI-8226 leukemia) | growth (OVCAR-8 ovarian) | growth (OVCAR-5 ovarian) | growth (OVCAR-4 ovarian) | growth (SK-OV-3 ovarian) | growth (IGROV1 ovarian) | growth (OVCAR-3 ovarian) | growth (HS 578T breast) | growth (NCI/ADR-RES ovarian)
COc1cc2nc(N3CCN(C(=O)C4COc5ccccc5O4)CC3)nc(N)c2cc1OC (stereo not given) | 112% (inactive) and 93.8% (inactive) | 97.5% (inactive) | 88.1% (inactive) and 83% (inactive) and 99.7% (inactive) | 94.5% (inactive) and 98.7% (inactive) and 85% (inactive) | 86.4% (inactive) and 88.4% (inactive) | 121% (inactive) and 92.4% (inactive) and 98.8% (inactive) | 103% (inactive) and 82.2% (inactive) and 87.4% (inactive) | 105% (inactive) and 94.2% (inactive) and 101% (inactive) | 74.9% (inactive) and 89.6% (inactive) and 97.8% (inactive) | 91.1% (inactive) and 66.1% (inactive) and 94.4% (inactive) | 70.4% (inactive) and 83.6% (inactive) | 100% (inactive) and 86.9% (inactive) and 102% (inactive) | 91.7% (inactive) and 94.7% (inactive) and 101% (inactive) | 127% (inactive) and 112% (inactive) and 96.7% (inactive) | 92.4% (inactive) and 93.2% (inactive) and 98.9% (inactive) | 114% (inactive) and 103% (inactive) and 105% (inactive) | 93.4% (inactive) and 109% (inactive) and 95.6% (inactive) | 107% (inactive) and 109% (inactive) and 103% (inactive) | 93.7% (inactive) and 118% (inactive) | 93.9% (inactive) and 97.6% (inactive) and 110% (inactive)
Oc1c(Cl)cc(Cl)cc1Sc1cc(Cl)cc(Cl)c1O | -21.7% (active) and -41% (active) and 79.7% (inactive) | 50% (inactive) and 23.4% (inactive) and 89% (inactive) | 26.8% (inactive) and -26.6% (active) and 72.8% (inactive) | 73.2% (inactive) and 36.9% (inactive) and 85.2% (inactive) | 46.9% (inactive) and -11.2% (active) and 87.2% (inactive) | 15.2% (inactive) and 105% (inactive) | 17.9% (inactive) and 11.7% (inactive) and 62.8% (inactive) | 54.4% (inactive) and 42.3% (inactive) and 69.5% (inactive) | 23.1% (inactive) and 9.78% (active) and 61.2% (inactive) | 38.7% (inactive) and 16.2% (inactive) and 91% (inactive) | 42.1% (inactive) and 77.1% (inactive) and 107% (inactive) | 11.8% (inactive) and -29% (active) and 41.3% (inactive) | 31.7% (inactive) and 2.65% (active) and 71.7% (inactive) | 49.9% (inactive) and 102% (inactive) | 78.1% (inactive) and 38.2% (inactive) and 93.3% (inactive) | 74.6% (inactive) and 96.4% (inactive) | 56.5% (inactive) and 33.3% (inactive) and 73.7% (inactive) | 47.1% (inactive) and 11.6% (inactive) and 76.5% (inactive) | 47.9% (inactive) and 53.5% (inactive) and 78.2% (inactive) | 15.8% (inactive) and 10.8% (inactive) and 82.7% (inactive)
CC(C)Oc1ccc2cc(-c3nn(CC4CCNCC4)c4ncnc(N)c34)ccc2c1 | 100% (inactive) | 97.4% (inactive) and 26.2% (inactive) | 79.7% (inactive) | 71.6% (inactive) and 36.9% (inactive) | 82.2% (inactive) and 14.6% (inactive) | 88.1% (inactive) and 14.1% (inactive) | 106% (inactive) and 31% (inactive) | 75% (inactive) and 16.7% (inactive) | 60.6% (inactive) and -23% (active) | 29% (inactive) and -23.8% (active) | 18.3% (inactive) and -42.2% (active) | 46.6% (inactive) and -53.2% (active) | 90.8% (inactive) and 38.9% (inactive) | 80.1% (inactive) and 40.2% (inactive) | 100% (inactive) and 30.9% (inactive) | 75.8% (inactive) and 13.3% (inactive) | 92.1% (inactive) and 42.4% (inactive) | 92.2% (inactive) and 33.9% (inactive) | 75.7% (inactive) and -8.78% (active) | 94.7% (inactive) and 64.2% (inactive)
CCN(CC)CCOc1ccc(/C=N/Nc2nc3c([nH]2)c(=O)n(C)c(=O)n3C)cc1 | 102% (inactive) and 107% (inactive) | 99.1% (inactive) and 95.8% (inactive) | 98.9% (inactive) and 96.5% (inactive) | 80.8% (inactive) and 79.6% (inactive) | 94.2% (inactive) and 101% (inactive) | 102% (inactive) and 94.6% (inactive) | 118% (inactive) and 85.6% (inactive) | 88.5% (inactive) and 88.9% (inactive) | 83.5% (inactive) and 103% (inactive) | 88.4% (inactive) and 102% (inactive) | 102% (inactive) and 96.8% (inactive) | 90.7% (inactive) and 108% (inactive) | 107% (inactive) and 104% (inactive) | 117% (inactive) and 89.7% (inactive) | 107% (inactive) and 105% (inactive) | 106% (inactive) and 107% (inactive) | 110% (inactive) and 91.2% (inactive) | 114% (inactive) and 94.8% (inactive) | 106% (inactive) and 105% (inactive) | 118% (inactive) and 106% (inactive)
Cc1nn(-c2ccc(Cl)cc2)c2ncnc(N/N=C/c3ccccc3O)c12 | 12.3% (inactive) and 36% (inactive) | 38.1% (inactive) and 5.43% (active) | 23.1% (inactive) and 4.76% (active) | 35.2% (inactive) and -11.4% (active) | 16.4% (inactive) and 36.7% (inactive) | 16.5% (inactive) and 5.9% (active) | 13.5% (inactive) and 5.47% (active) | 78.5% (inactive) and 69.6% (inactive) | 6.41% (active) and -2.4% (active) | 9.43% (active) and 6.36% (active) | 4.8% (active) and 5.64% (active) | 37.1% (inactive) and 11.7% (inactive) | 14.1% (inactive) and 14% (inactive) | 47.5% (inactive) and 52.7% (inactive) | 19.5% (inactive) and 21.9% (inactive) | 4.44% (active) and 10.8% (inactive) | 23.9% (inactive) and 4.47% (active) | 34.9% (inactive) and 26.7% (inactive) | 81% (inactive) and 56.4% (inactive) | 19.1% (inactive) and 10.5% (inactive)
CCN1CCN(CCNc2nccc(-c3c(-c4cccc(O)c4)nc4sccn34)n2)S1(=O)=O | 11.2% (inactive) and 27.5% (inactive) | 110% (inactive) and 111% (inactive) | 75.8% (inactive) and 66.7% (inactive) | 67.9% (inactive) and 58.3% (inactive) | 92.8% (inactive) | 47.5% (inactive) and 33.5% (inactive) | 44.2% (inactive) and 34% (inactive) | 74.2% (inactive) and 66.8% (inactive) | 67.4% (inactive) and 62.1% (inactive) | 89.7% (inactive) and 81.7% (inactive) | 59.4% (inactive) and 36.2% (inactive) | 69.3% (inactive) and 102% (inactive) | 90% (inactive) and 68.3% (inactive) | 87.2% (inactive) and 95.5% (inactive) | 106% (inactive) and 77.7% (inactive) | 38.4% (inactive) and 39.1% (inactive) | 54% (inactive) and 57.5% (inactive) | 92.9% (inactive) and 86.7% (inactive) | 78% (inactive) | 102% (inactive) and 103% (inactive)
Cc1ccc(S(=O)(=O)Nc2ccc3cc([N+](=O)[O-])ccc3c2[N+](=O)[O-])cc1 | 99.7% (inactive) and 87.5% (inactive) | 86% (inactive) and 75.7% (inactive) | 74.7% (inactive) and 91.6% (inactive) | 47.1% (inactive) and 58.1% (inactive) | 78.5% (inactive) and 101% (inactive) | 71.2% (inactive) and 94.5% (inactive) | 57.8% (inactive) and 69.4% (inactive) | 69.1% (inactive) and 83% (inactive) | 79.1% (inactive) and 39.4% (inactive) | 82.8% (inactive) and 63% (inactive) | 91.8% (inactive) and 64.3% (inactive) | 51.6% (inactive) and 38.2% (inactive) | 81.3% (inactive) and 96.4% (inactive) | 96.9% (inactive) and 106% (inactive) | 81.4% (inactive) and 106% (inactive) | 78% (inactive) and 103% (inactive) | 75.1% (inactive) and 88.1% (inactive) | 46% (inactive) and 98.9% (inactive) | 77.3% (inactive) and 94.7% (inactive) | 79.5% (inactive) and 105% (inactive)
CCN(CC)CCNc1cc(-c2cccc(OC(F)(F)F)c2)nc2ccc(N3CCCC3)cc12 | 52.2% (inactive) and -30.5% (active) and 4.6% (active) | 73.5% (inactive) and 59.5% (inactive) and 42.8% (inactive) | 3.62% (active) and 3.14% (active) and 38.1% (inactive) | 10.4% (inactive) and -12.9% (active) and 29.7% (inactive) | 74.5% (inactive) and 19.1% (inactive) and 40.1% (inactive) | 24.4% (inactive) and 12.9% (inactive) and 27.7% (inactive) | 49.1% (inactive) and 34.2% (inactive) and 23.1% (inactive) | 71.2% (inactive) and 4.86% (active) and 50.8% (inactive) | -30.4% (active) and -4.6% (active) and 2.25% (active) | -19.7% (active) and -14.3% (active) and 3.16% (active) | -29.4% (active) and -36.8% (active) and -10.8% (active) | -53.3% (active) and -33.8% (active) and 14.6% (inactive) | 39.7% (inactive) and 2.29% (active) and 22.4% (inactive) | 50.6% (inactive) and 5.44% (active) and 34.6% (inactive) | 59.3% (inactive) and 44.7% (inactive) and 30% (inactive) | 52.6% (inactive) and 10.9% (inactive) and 53.6% (inactive) | -14.8% (active) and 6.93% (active) and 25.2% (inactive) | 75.8% (inactive) and -2.31% (active) and 47.2% (inactive) | 66.4% (inactive) and -7.2% (active) and 38.9% (inactive) | 9.79% (active) and -16.8% (active) and 25.2% (inactive)
